The values that follow come from ChEMBL document CHEMBL3988442, “University of Dundee, Small-Polar-MMV Screening Library” (2021).

For some of these results: Results with a measured potency or affinity are listed apart.

What all share (design): scale not given: direction of the effect not stated beside the values
In assay [1] the target is Protein translocase subunit SecA (Escherichia coli (strain K12)) (UniProt P10408). In words: Assay to Identify E. coli SecA ATPase Inhibitors. As to conditions: 30 µM. It counts as functional.
Protein translocase subunit SecA (Escherichia coli (strain K12)), sequence (P10408 whole entry): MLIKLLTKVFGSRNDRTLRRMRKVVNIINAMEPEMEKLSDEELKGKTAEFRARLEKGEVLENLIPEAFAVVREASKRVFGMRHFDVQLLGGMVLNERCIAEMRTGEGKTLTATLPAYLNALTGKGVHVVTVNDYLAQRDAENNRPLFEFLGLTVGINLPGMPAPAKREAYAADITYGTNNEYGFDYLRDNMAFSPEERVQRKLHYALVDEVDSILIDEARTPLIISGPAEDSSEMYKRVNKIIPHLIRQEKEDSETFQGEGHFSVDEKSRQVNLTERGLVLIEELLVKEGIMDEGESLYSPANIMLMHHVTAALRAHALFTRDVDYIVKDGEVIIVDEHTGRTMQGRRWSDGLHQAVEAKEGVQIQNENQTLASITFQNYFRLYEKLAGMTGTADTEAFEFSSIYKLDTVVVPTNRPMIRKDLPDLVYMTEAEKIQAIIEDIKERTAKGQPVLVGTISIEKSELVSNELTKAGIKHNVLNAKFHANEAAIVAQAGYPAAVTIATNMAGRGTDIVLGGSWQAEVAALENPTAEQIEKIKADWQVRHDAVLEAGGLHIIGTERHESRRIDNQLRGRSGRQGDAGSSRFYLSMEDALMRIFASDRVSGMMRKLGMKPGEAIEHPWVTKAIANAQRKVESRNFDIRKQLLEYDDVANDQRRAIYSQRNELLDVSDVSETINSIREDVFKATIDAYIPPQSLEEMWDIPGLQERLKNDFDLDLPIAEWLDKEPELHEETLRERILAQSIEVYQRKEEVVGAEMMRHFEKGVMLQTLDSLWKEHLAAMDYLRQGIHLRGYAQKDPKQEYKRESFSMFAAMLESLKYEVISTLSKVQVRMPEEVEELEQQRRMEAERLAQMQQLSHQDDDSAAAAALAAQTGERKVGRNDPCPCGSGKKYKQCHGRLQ
Assay [2] concerns the target T1, Ubiquitin-activating enzyme e1, putative (Leishmania donovani (strain BPK282A1)) (UniProt E9BSI1).
T1 sequence (whole entry): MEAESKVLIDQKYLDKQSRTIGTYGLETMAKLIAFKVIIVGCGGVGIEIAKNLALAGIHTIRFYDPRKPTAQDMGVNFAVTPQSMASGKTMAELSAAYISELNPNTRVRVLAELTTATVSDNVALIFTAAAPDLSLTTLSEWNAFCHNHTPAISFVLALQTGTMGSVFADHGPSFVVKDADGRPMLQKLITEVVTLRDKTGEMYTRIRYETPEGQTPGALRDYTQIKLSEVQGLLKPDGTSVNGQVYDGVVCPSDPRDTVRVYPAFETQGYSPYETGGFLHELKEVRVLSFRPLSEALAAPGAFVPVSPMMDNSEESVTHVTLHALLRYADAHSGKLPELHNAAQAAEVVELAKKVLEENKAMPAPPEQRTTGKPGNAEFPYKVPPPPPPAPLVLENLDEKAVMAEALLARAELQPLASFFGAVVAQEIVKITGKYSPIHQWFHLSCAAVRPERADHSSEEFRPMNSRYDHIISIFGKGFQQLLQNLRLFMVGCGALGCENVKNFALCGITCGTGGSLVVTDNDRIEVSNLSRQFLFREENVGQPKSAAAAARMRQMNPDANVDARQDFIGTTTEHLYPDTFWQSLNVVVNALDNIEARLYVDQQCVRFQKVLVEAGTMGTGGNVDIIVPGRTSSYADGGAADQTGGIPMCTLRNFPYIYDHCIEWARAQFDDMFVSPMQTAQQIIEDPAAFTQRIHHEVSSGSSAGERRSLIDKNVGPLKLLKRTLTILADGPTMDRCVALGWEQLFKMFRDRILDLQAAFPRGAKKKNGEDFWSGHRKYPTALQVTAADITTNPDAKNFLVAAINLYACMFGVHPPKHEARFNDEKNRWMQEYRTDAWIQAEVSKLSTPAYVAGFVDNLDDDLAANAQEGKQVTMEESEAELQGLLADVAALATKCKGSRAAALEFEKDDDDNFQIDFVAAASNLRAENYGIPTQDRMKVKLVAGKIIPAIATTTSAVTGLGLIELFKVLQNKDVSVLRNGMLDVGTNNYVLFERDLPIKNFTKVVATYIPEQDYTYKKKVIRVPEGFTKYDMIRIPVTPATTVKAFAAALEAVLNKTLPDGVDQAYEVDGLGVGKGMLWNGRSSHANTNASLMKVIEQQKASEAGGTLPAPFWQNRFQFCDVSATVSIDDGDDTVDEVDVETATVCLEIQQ
In words: Leishmania donovani Ubiquitin Activating Enzyme (LdE1). It counts as functional. As to conditions: 30 µM.

In assay [3] the target is AMP-activated protein kinase, AMPK (Homo sapiens) (UniProt P54646+O43741+P54619+Q9UGJ0+Q9Y478+Q13131+Q9UGI9). The experiment in a line: AMP-dependent Kinase enzyme assay. An in vitro enzyme assay that detects ADP turnover that is directly proportional to AMPK activity. This uses naive AMPK that is activated during the assay with MK-8722. It is filed as functional. The note with it: 30 µM.

The target of assay [4] is Sialic acid-binding Ig-like lectin 9 (Homo sapiens) (UniProt Q9Y336). In words: Hs-Siglec9 ALPHAscreen SOP 20170721. The note with it: 10 µM.
Sialic acid-binding Ig-like lectin 9 (Homo sapiens), sequence (Q9Y336 whole entry): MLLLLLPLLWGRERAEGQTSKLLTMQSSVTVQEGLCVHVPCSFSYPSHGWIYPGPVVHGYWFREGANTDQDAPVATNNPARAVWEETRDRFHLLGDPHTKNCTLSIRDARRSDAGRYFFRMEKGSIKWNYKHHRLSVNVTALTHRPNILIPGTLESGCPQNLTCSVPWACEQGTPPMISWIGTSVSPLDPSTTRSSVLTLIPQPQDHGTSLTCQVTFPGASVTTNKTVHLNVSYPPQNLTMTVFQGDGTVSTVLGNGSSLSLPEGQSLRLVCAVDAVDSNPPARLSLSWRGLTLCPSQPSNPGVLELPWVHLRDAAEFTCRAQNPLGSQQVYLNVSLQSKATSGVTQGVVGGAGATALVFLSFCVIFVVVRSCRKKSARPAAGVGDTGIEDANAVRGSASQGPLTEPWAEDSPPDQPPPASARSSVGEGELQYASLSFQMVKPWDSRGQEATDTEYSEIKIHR
Another assay has as its system Trypanosoma cruzi. The experiment in a line: Trypanosoma cruzi phosphomannomutase and mannose-1-phosphate guanylyltransferase assay. As to conditions: 10 µM. It is filed as functional.
For assay [5], the target named is T2, Arginase-2, mitochondrial (Homo sapiens) (UniProt P78540).
T2 sequence (whole entry): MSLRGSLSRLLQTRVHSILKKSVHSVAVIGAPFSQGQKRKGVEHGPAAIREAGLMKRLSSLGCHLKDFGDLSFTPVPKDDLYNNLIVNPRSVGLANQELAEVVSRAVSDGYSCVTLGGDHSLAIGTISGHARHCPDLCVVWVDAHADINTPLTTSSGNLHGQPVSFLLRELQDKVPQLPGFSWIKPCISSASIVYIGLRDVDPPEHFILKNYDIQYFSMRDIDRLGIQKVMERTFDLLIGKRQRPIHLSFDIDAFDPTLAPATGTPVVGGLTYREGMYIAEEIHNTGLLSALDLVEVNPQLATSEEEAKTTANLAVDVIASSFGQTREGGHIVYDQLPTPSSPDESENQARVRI
In words: in vitro enzyme assay to detect the production of urea directly proportional to the activity of Arginase II. Note: in the data most compounds retested in dose-response had high values. It counts as functional. As to conditions: 33.3 µM.

Assay [6] concerns the target T3, Proteasome subunit beta (Trypanosoma cruzi) (UniProt O96673).
T3 sequence (whole entry): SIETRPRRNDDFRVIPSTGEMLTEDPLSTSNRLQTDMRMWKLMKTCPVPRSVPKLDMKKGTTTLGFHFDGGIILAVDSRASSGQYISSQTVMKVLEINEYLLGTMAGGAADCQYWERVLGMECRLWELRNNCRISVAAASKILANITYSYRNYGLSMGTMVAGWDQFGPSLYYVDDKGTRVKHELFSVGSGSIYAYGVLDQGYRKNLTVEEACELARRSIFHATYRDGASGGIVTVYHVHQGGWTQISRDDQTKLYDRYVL
The experiment in a line: Trypanosoma cruzi proteasome chymotrypsin-like activity (TcProtChymo) assay. Note: in the data most compounds retested in dose-response had high values. The note with it: 9.37 µM. It counts as functional.

The species entered for the next assay is Homo sapiens. The experiment in a line: To identify inhibition of the IFN signalling (Jak-Stat) pathway via expression of an eGFP reporter gene under the control of an IFN-stimulated response element (ISRE) containing MxA promoter. It is filed as functional. The note with it: 30 µM. (In general: A reporter such as luciferase makes a cellular process visible.)

The target of assay [7] is T4, Tyrosyl-tRNA synthetase, putative (Trypanosoma cruzi (strain CL Brener)) (UniProt Q4DSP6).
T4 sequence (whole entry): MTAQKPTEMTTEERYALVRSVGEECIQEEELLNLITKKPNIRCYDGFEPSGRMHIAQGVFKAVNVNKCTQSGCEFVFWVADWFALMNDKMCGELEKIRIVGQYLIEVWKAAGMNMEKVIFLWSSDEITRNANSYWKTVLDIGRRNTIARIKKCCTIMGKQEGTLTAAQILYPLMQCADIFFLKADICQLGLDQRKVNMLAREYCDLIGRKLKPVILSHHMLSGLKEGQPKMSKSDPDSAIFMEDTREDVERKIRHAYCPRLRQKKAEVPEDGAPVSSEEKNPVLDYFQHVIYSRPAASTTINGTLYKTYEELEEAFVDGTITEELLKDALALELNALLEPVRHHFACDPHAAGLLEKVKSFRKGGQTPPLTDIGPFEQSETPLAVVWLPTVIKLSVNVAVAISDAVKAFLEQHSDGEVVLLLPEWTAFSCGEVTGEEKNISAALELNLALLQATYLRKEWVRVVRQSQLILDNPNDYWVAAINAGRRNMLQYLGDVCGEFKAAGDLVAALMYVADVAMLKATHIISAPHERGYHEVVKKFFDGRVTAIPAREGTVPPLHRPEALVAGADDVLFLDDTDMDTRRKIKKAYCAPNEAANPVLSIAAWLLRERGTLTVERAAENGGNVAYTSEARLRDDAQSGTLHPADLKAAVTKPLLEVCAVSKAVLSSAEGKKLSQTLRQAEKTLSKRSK
The experiment in a line: Trypanosoma cruzi tyrosyl tRNA synthetase (TcYRS) _High Tyrosine SOP. Note: in the data most compounds retested in dose-response had high values. It counts as functional. As to conditions: 30 µM.

Assay [8] addresses T4, Tyrosyl-tRNA synthetase, putative (Trypanosoma cruzi (strain CL Brener)). The experiment in a line: Trypanosoma cruzi tyrosyl tRNA synthetase (TcYRS) SOP. It is filed as functional. As to conditions: 30 µM.
Assay [9] has as its target Chromo domain-containing protein 1 (Saccharomyces cerevisiae (strain ATCC 204508 / S288c) (Baker's yeast)) (UniProt P32657). The experiment in a line: ScCHD-1 Enzyme Inhibition Assay. Note: in the data most compounds retested in dose-response had high values. It counts as functional. As to conditions: 30 µM.

Chromo domain-containing protein 1 (Saccharomyces cerevisiae (strain ATCC 204508 / S288c) (Baker's yeast)), sequence (P32657 whole entry, the tested form may be a part): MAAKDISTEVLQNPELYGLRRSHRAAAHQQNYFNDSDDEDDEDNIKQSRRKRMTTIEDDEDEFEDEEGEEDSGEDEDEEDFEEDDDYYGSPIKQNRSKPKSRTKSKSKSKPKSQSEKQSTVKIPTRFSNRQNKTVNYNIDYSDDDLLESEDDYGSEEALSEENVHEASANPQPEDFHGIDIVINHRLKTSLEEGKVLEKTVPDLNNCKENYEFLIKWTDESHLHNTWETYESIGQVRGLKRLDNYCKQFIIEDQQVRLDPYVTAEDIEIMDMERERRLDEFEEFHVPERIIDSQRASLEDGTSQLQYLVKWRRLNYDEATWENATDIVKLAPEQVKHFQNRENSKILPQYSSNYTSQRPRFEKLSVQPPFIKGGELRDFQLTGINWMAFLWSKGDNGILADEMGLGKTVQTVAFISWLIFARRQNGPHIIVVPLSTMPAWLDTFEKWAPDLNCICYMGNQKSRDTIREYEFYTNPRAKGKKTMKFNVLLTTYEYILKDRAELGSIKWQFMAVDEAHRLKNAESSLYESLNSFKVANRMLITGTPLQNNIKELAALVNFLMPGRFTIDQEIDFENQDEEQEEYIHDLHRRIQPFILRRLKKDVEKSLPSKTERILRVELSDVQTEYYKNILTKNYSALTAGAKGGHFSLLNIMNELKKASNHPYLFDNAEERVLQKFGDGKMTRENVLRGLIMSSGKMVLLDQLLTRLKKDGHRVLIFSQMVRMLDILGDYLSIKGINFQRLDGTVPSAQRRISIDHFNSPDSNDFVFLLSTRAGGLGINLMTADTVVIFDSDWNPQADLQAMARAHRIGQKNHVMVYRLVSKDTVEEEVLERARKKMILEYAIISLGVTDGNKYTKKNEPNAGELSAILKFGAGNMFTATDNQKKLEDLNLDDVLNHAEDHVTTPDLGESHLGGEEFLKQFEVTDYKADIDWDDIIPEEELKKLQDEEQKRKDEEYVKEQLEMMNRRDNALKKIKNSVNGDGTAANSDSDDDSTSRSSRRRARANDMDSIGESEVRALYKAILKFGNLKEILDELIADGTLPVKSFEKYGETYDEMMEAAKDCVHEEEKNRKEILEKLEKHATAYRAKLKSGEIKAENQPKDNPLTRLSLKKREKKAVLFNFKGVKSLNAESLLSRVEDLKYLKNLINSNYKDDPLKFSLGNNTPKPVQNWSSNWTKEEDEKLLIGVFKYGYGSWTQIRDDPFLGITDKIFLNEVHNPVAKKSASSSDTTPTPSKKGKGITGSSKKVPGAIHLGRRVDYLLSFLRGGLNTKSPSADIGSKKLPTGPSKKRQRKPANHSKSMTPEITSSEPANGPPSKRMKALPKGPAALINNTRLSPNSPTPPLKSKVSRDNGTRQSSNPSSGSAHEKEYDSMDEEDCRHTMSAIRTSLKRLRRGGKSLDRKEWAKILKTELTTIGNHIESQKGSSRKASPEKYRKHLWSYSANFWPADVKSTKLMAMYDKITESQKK

As to `Cc1csc2c(N3CCC(NCCCc4ccncc4)CC3)ncnc12`, the Percent Effect in [1] was -0.362%; in assay [2], 2.6%; in [3], 5.76%; in [4], 17.7%; in the assay on Trypanosoma cruzi it was -1.08%; in assay [5], -1.38%. The Percent Effect was 6.49% in assay [6]; -3.09% in the assay filed under Homo sapiens; 7.53% in [7]; 11.1% in assay [8]; -2.5% in assay [9].
Consider `CC(C)OCCOCc1cccc(NC(=O)NCc2ccncc2)c1`, for which the Percent Effect in assay [1] is 2.27%; in assay [2], 13%; in [3], -7.84%; in [4], -0.138%; with Trypanosoma cruzi it was -0.295%; in assay [5] it was -11%. Moreover, the Percent Effect was 11.5% in assay [6]; 30.4% in the assay filed under Homo sapiens; 6.45% in assay [7]; 13.6% in assay [8]; -2.65% in [9].
For `O=C(c1ccco1)N1CCC2(CCOC2)C1` (stereo unspecified), the Percent Effect in [1] is -0.538%; in [2], 12%; in assay [3] it was -4.74%; in assay [4], -1.73%; with Trypanosoma cruzi, -2.16%; in assay [5], 3.35%. The Percent Effect in assay [6] was 20.1%; in the assay filed under Homo sapiens, -9.81%; in [7], 1.06%; in assay [8], 7.69%; in assay [9], -7.58%.
Consider `Cc1cccc(-c2nc(CN3CCc4c(ncn4C)C3)no2)c1`, for which the Percent Effect in [1] is -6.97%; in assay [2], 2.6%; in assay [3] it was -1.39%; in assay [4], -3.74%; in the assay on Trypanosoma cruzi, -7.12%; in assay [5] it was 0.356%. Besides, the Percent Effect in [6] was 2.7%; in the assay filed under Homo sapiens, 21.7%; in [7], -0.971%; in assay [8] it was -2.44%; in assay [9] it was -2.23%.
For the compound `O=C(C1SCCc2sccc21)N1CCN(CCO)CC1` (stereo unspecified), the Percent Effect is -6.92% in assay [1]; 16.2% in assay [2]; -1.14% in assay [3]; 33.4% in assay [4]; 2.34% in the assay on Trypanosoma cruzi; 22.5% in assay [5]. Besides, the Percent Effect is 17.7% in assay [6]; 11.7% in the assay filed under Homo sapiens; -3.96% in [7]; 15.8% in [8]; -3.8% in [9].
For `Cc1ccc2c(n1)N(C)CCN(C(=O)NC1CC1)C2`, the Percent Effect in assay [1] was -5.82%; in assay [2], -2.67%; in assay [3] it was 117%; in assay [4] it was -1.66%; in the assay on Trypanosoma cruzi it was -7.53%; in [5], -57.2%. In addition, the Percent Effect in assay [6] was 4.96%; in the assay filed under Homo sapiens, 18.6%; in assay [7] it was -3.12%; in assay [8], 5%; in [9], -9.39%.
Consider `O=C(Nc1nc2c(s1)CCC2)c1cccnc1N1CCOCC1`, for which the Percent Effect is -0.311% in assay [1]; -2.63% in assay [2]; 9.51% in assay [3]; -0.88% in [4]; -4.19% with Trypanosoma cruzi; 11.8% in [5]. Besides, the Percent Effect in assay [6] was 4.7%; in the assay filed under Homo sapiens it was 2.75%; in assay [7], 0%; in [8], -2.6%; in assay [9], 1.45%.
In the case of `CNS(=O)(=O)Cc1ccc(CNC(=O)Nc2cn[nH]c2)cc1`, the Percent Effect in assay [1] is -5.68%; in assay [2], 20.2%; in assay [3], 6.15%; in [4], -12.1%; in the assay with Trypanosoma cruzi it was -3.68%; in assay [5] it was 1.52%. In addition, the Percent Effect in assay [6] is 8.11%; in the assay listed under Homo sapiens, 18.9%; in assay [7], 2.46%; in assay [8] it was 13.9%; in assay [9], -0.403%.
For the compound `COCCN1CC[C@@H](O)[C@@H]1Cc1ccccc1`, the Percent Effect in assay [1] is 1.28%; in [2] it was 6.67%; in [3], 2.24%; in assay [4], 0.614%; with Trypanosoma cruzi, -10.4%; in [5] it was -8.63%. The Percent Effect in assay [6] is 10.7%; in the assay listed under Homo sapiens it was -7.47%; in [7] it was 2.12%; in assay [8] it was 0%; in assay [9], -7.73%.
With `Fc1cccc(Oc2ccc(CNCC3CNc4ccnn4C3)cn2)c1` (stereo unspecified), the Percent Effect in [1] was -2.95%; in assay [2] it was 13%; in assay [3], -2.17%; in [4] it was 5.01%; in the assay with Trypanosoma cruzi, 10.5%; in assay [5] it was 2.85%. In addition, the Percent Effect in [6] is 8.28%; in the assay filed under Homo sapiens, 8.31%; in [7], 37.9%; in assay [8], 43.9%; in [9], -12.1%.
For the compound `CC(=O)N1CCN(S(=O)(=O)c2ccc(C)c(F)c2)CC1`, the Percent Effect was -4.54% in [1]; 10.5% in assay [2]; 2.19% in assay [3]; -1.23% in assay [4]; 5.75% in the assay with Trypanosoma cruzi; 9.47% in assay [5]. For the same compound, the Percent Effect in [6] is 13.1%; in the assay listed under Homo sapiens it was 12.6%; in [7], 2.13%; in assay [8], 15.6%; in assay [9], -3.17%.
